KDM5B inh: KDM5B demethylase inhibition | AID 1347165 | 220,000 tested, 2.6% active | KDM5B demethylase, FDH-coupled NADH fluorescence (FDH is formaldehyde dehydrogenase) | Q9UGL1 | Potency, µM (highest dose often 57.7 µM), usual class: inhibitors; active = well fitted inhibition curve with a large enough effect; note: 0% is about no effect; nearly all actives have a fitted effect of over 70% in size
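Coupled FDH/NAD⁺ fluorescence readout. KDM5BΔAP 200 nM final; compound titration, 10 min RT preincubation; substrate mix 12.5 µM H3K4me3, 25 µM 2-OG, 50 µM Fe(II), 100 µM ascorbate, 0.25 mM NAD⁺, 0.25 U/mL FDH; ΔRFU over 30 min.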
Starred values were filed as active, the others as inactive; i = inactive. The sample as a whole holds a higher share of hits than the screen did. Potency is the fitted concentration of half-maximal effect.

SMILES	KDM5B inh
CC1c2cc3c(cc2CCN1C(=O)c1ccc(F)cc1F)OCCCO3 (centres undefined)	i
O=C1COc2ccc(-c3cn[nH]c3)nc2CN1Cc1ccc(C(F)(F)F)cc1	i
O=S(Cc1ccccc1)Cc1cccc(C(F)(F)F)c1 (centres undefined)	i
CSc1cccc(Nc2nc(N)c(C(=O)c3ccccc3Cl)s2)c1	i
COCCN(C)C(=O)c1ccc2c(c1)NC(C)(COc1cccnc1)CO2 (centres undefined)	i
c1ccc(N2CCN(c3nc(N4CCOCC4)c4nccnc4n3)CC2)cc1	i
O=[S+]1([O-])NC2(CCCN(Cc3c(F)cccc3F)C2)COc2ccccc21 (centres undefined)	i
Cn1c(SCc2nc3ccccc3o2)nnc1-c1ccccc1	i
COC(=O)CNC(=O)c1cc(Br)cn2ccnc12	32µM*
COc1ccccc1-c1cc(=O)c2cc(NC(=O)c3ccccc3Br)ccc2o1	i
Cc1noc(C)c1-c1cc2c(c(-c3ccccc3)c1)C(=O)N(C)C2	i
COc1ccc([S+](=O)([O-])c2nnn3c2nc(N2CCC(F)CC2)c2ccccc23)cc1	79µM*
Cc1ccccc1NC(=O)CCn1cnc2onc(-c3ccc(F)cc3)c2c1=O	i
O=C(CCc1nc(-c2ccccn2)no1)NCc1ccc(-n2cncn2)nc1	i
COc1cc(NC(=O)CCc2c(C)c3ccc(C)cc3oc2=O)cc(OC)c1OC	i
O=C(Nc1ccccc1)N[C@H]1C[C@H]2C(=O)NC[C@@H](CCC(=O)N3CCN(c4ccccc4)CC3)N2C1	i
COc1ccc(-c2cc(C[C@@H]3CC[C@H](O)[C@@H](CNCc4ccccc4OC)O3)no2)cc1	i
CCOc1cc(/C=C2\NC(=O)NC2=O)ccc1OCc1ccc(C(=O)O)cc1	i
CCCn1c(SCc2ncc(-c3cccc(Cl)c3)o2)n[nH]c1=O	i
Cc1nc2cc(NS(=O)(=O)c3ccc(C)c(C)c3)ccc2o1	i
COc1ccccc1CNc1ccc2nnc(CCNC(=O)c3ccc(C)cc3)n2n1	i
O=C1COc2ccc(OCc3cncs3)nc2CN1Cc1ccc(F)cc1	i
CN(C)C[C@@H]1CN(Cc2cccnc2)C[C@H]1NC(=O)c1ccccc1Cl	i
CC(C)(C)NS(=O)(=O)c1cccc(NC(=O)c2ccccc2)c1	i
Cc1ccc(CN2CCCCCCNC(=O)CC2c2ccccc2)o1 (centres undefined)	i
SMILES	KDM5B inh
COc1cccc(-c2cc(C(=O)NCCOc3ccccc3)[nH]n2)c1	i
COc1ccccc1N1CCN(C(=O)C[C@@H]2C[C@@H](C(C)C)[C@H](CC#N)C=C2C)CC1	i
O=C(NC1CCCC1)C(Cl)c1ccccc1 (centres undefined)	i
O=C(c1ccccc1)C1CCN(c2ncccc2[N+](=O)[O-])CC1	i
O=C(Nc1ccc(Cl)cc1Cl)c1ccn2cncc2c1	35µM*
COc1ccccc1OCc1cc(C(=O)NC(CO)C(C)C)n[nH]1 (centres undefined)	i
Cn1c(=O)c2[nH]c(N3CCN(Cc4ccc(F)cc4)CC3)nc2n(C)c1=O	i
COc1ccc(S(=O)(=O)N2CCc3ccccc32)cc1C(=O)N1CCN(c2ncccn2)CC1	i
Cc1nc(N2CCCC2)cc(N2CCN(C(=O)c3ccccc3C(F)(F)F)CC2)n1	i
COc1ccc(-c2nn(-c3ccc(C)cc3C)c(OC(C)=O)c2-c2ccc(NC(C)=O)cc2)c(OC)c1	32µM*
CC(NC(=O)C1CC1c1ccccc1)C1CC2CCC1C2 (centres undefined)	i
CCO[C@H]1C[C@@H](O)C12CCN(C(=O)c1cc3nc(C)cc(C)n3n1)CC2	28µM*
CC(C)c1ccc(-n2nnnc2SCCCn2c(=O)c3c(ncn3C)n(C)c2=O)cc1	i
CCCn1c(C)cnc1CC1CCCN(S(=O)(=O)c2cccs2)C1 (centres undefined)	i
COCCNC(=O)c1nc(-c2ccsc2)c2ccccn12	40µM*
Cc1cnn(CC(=O)N[C@@H]2CN(C3CCOCC3)C[C@H]2CN(C)C)c1	i
S=C(NCCc1ccc(Cl)cc1Cl)NC1CC2CCC1C2 (centres undefined)	i
CC1(c2ccccc2)N(Cc2cccnc2)C(=O)OC12CCN(C(=O)COc1ccccc1C(N)=O)CC2 (centres undefined)	i
C=CCN(CCC(=O)NC(=O)NC)CCc1ccccc1	i
COc1ccc(F)cc1-c1ccc(C(=O)NCCCn2ccnc2C(C)C)cn1	28µM*
Cn1ncc2c(C(=O)NCc3cccnc3)cc(-c3ccc([S+](C)(=O)[O-])cc3)nc21	79µM*
c1cncc(CNCCCn2ccnc2)c1	i
O=C(NCc1ccc2c(c1)OCO2)c1cc2cc(Cl)ccc2[nH]1	i
CCOc1ccc(-c2cc3c(=O)n(CCNC(=O)Cc4cccs4)ccn3n2)cc1	32µM*
Cc1ccc(C(=O)NCCN2CCOCC2)cc1S(=O)(=O)N1CCCCC1	i
SMILES	KDM5B inh
O=C(Cn1nc2c(cc1=O)CCCCC2)NC1CCCc2c1[nH]c1c(Cl)cccc21 (centres undefined)	i
CCOc1ccc(NC(=O)CC2C(=O)Nc3ccccc3N2C(=O)c2ccc(C(C)(C)C)cc2)cc1 (centres undefined)	i
C[S+](=O)([O-])c1ccc(-c2cc(C(=O)N3CCOCC3)nn3cccc23)cc1	i
O=C(Nc1ccc(F)cc1)c1cccn2nccc12	i
Cc1cc2c(-c3cccc(OC(C)C)c3)nc(-c3c(C)noc3C)cc2[nH]1	16µM*
Clc1cccc(CN2CC[C@H](c3nnc(-c4ccncc4)o3)C2)c1	i
COc1ccc(C(=O)Nc2oc3ccccc3c(=O)c2-c2ccc(C)cc2)cc1OC	i
O=C(Cc1c[nH]c2ncc(-c3cccnc3)cc12)NCc1cccc(F)c1	i
COc1ccc(OC)c(NC(=O)c2cc3n(n2)CC(c2ccc4c(c2)OCO4)OC3)c1 (centres undefined)	i
O=C(Nc1ccccc1)C1CCN(C(=O)c2ccc3ccccc3n2)CC1	i
Cc1cc2nc(/C(C#N)=C\c3ccc(O)c(I)c3)[nH]c2cc1C	i
O=C(O)CCCC(=O)N[C@H]1CO[C@H]2[C@@H]1OC[C@@H]2Nc1nccc(-c2ccc3c(c2)OCO3)n1	28µM*
Cc1ccc(-c2nc(C3CC(=O)N(c4ccc(F)cc4)C3)no2)cc1C (centres undefined)	i
Cc1ccc(-c2cn3c(n2)CO[C@@H](CNC(=O)CCC(=O)O)C3)cc1	i
O=C(Nc1cccnc1)N1CCN(c2cnccn2)CC1	i
COc1ccc(-c2[nH]nc3ncc(C(=O)NCc4ccc(F)cc4)nc23)c(C)c1	i
COc1cc(Cl)ccc1C(=O)N(C)C1CCc2nnc(C)n2CC1 (centres undefined)	i
Cc1noc(C)c1-c1cc(-c2ccccc2C(F)(F)F)cn2cncc12	40µM*
Cc1cccc(N(C)C(=O)Cn2nc(-c3ccc(Br)cc3)ccc2=O)c1	i
COc1cc(NC(=O)N2CC(C)Oc3ccc(Cl)cc32)cc(OC)c1OC (centres undefined)	i
COc1cc2c(cc1OC)C(C[C@H]1CN(C(=O)Nc3cccc(Cl)c3)CC[C@H]1CC(=O)O)=NCC2	32µM*
Nc1ccccc1OC1CCCCC1	i
Cn1ccc2c(C(=O)NCc3cccnc3)nc(-c3ccccc3C#N)cc21	13µM*
O=C1[C@H]2CN(Cc3ccc(F)c(Cl)c3)C[C@H]2C(=O)N1CCc1ccccc1	13µM*
CSCC(=O)N[C@H]1CCN2C(=O)c3cc(-c4cccc(C(F)(F)F)c4)ccc3NC(=O)[C@H]12	i
O=C(NCc1nnc2cc(-c3nc(C4CC4)no3)ccn12)c1cccnc1	28µM*
